Measured values published in PubChem BioAssay (EPA / NIEHS).
“And” between values parts separate entries of the source, which are not always exact repeats. Equal values may be shown once. More than one record can exist for a structure, and the calls need not agree. The source made the active and inactive calls. How the source made its calls: active means hit-call score of the fitted dose curve at least 0.9, where 1 is the maximum; inactive means score below 0.9.

Key:
[1] = read-out: Epidermal growth factor receptor (EGFR), EGFR (gene 1956); experiment: BSK_BE3C_EGFR: BioMAP Diversity Plus: BE3C Assay for Epidermal growth factor receptor (EGFR) Biomarker Activity (AID 2284281); settings: primary human bronchial epithelial cells
Method in brief: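 Primary human lung bronchial epithelial cells; compound, 24 h; EGFR measured by ELISA; positive-direction fit vs DMSO baseline.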

[2] = read-out: Matrix Metallopeptidase 9 (MMP9), MMP9 (gene 4318); experiment: BSK_BE3C_MMP9: BioMAP Diversity Plus: BE3C Assay for Matrix Metallopeptidase 9 (MMP9) Biomarker Activity (AID 2284283); settings: primary human bronchial epithelial cells
Method in brief: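 Endpoint is the ELISA MMP-9 signal in human primary bronchial epithelial cultures taken 24 h after chemical dosing. DMSO serves as negative control and baseline, with gain-of-signal fitting.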

[3] = read-out: Plasminogen activator inhibitor-1 (PAI1), SERPINE1 (gene 5054); experiment: BSK_CASM3C_PAI1: BioMAP Diversity Plus: CASM3C Assay for Plasminogen activator inhibitor-1 (PAI1) Biomarker Activity (AID 2284284); settings: primary human coronary artery smooth muscle cells;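 further: PAI-1 protein level measured by ELISA 24 h after dosing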
[4] = read-out: Intercellular Adhesion Molecule 1 (ICAM1), ICAM1 (gene 3383); experiment: BSK_hDFCGF_ICAM1: BioMAP Diversity Plus: hDFCGF Assay for Intercellular Adhesion Molecule 1 (ICAM1) Biomarker Activity (AID 2284287); settings: primary human foreskin fibroblasts
Method in brief: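 Primary human foreskin fibroblasts (hDFCGF system) dosed with chemical; ICAM-1 quantified by ELISA at 24 h relative to DMSO. Parallel SRB total-protein staining to assess overt cytotoxicity.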

[5] = read-out: TIMP metallopeptidase inhibitor 2 (TIMP2), TIMP2 (gene 7077); experiment: BSK_hDFCGF_TIMP2: BioMAP Diversity Plus: hDFCGF Assay for TIMP metallopeptidase inhibitor 2 (TIMP2) Biomarker Activity (AID 2284289); settings: primary human foreskin fibroblasts
Method in brief: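 Primary human foreskin fibroblasts in the hDFCGF system, dosed for 24 h; TIMP-2 level measured by ELISA, fitted in the positive direction against DMSO; cytotoxicity checked in parallel by sulforhodamine B total protein staining.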

[6] = read-out: Thrombomodulin, THBD (gene 7056); experiment: BSK_LPS_Thrombomodulin: BioMAP Diversity Plus: LPS Assay for Thrombomodulin Biomarker Activity (AID 2284296); settings: primary human HUVEC with PBMC
Method in brief: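 Human umbilical vein endothelial cells co-cultured with PBMC and stimulated with LPS; cell-surface thrombomodulin measured by ELISA 24 hours after compound. Gain or loss versus DMSO; cytotoxicity checked by SRB staining in parallel cultures.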

[7] = IUF_NPC2c_oligodendrocyte_migration_120hr: Leibniz Research Institute for Environmental Medicine (IUF) 120-hour Neural Progenitor Cell Migration Assay for Oligodendrocyte Migration (NPC2c) (AID 2284297);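 further: O4-positive oligodendrocyte migration distance divided by radial glia migration distance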
Method in brief: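 Using fetal brain neural progenitor spheres differentiating in N2 medium at 37C, compounds were present for 120 h. Oligodendrocyte migration distance, normalized to radial glia migration, was measured from imaged O4 staining.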

[8] = IUF_NPC2a_radial_glia_migration_120hr: Leibniz Research Institute for Environmental Medicine (IUF) 120-hour Neural Progenitor Cell Migration Assay for Radial Glia Migration (NPC2a) (AID 2284298)
Method in brief: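 Exposure of 0.3 mm primary hNPC spheres runs day 0 to 120 h with a half-volume medium change at day 3. Fixed cells get Hoechst staining; high-content analysis of nuclear positions yields radial glia migration distance per well, compared against DMSO controls.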

[9] = IUF_NPC2a_radial_glia_migration_72hr: Leibniz Research Institute for Environmental Medicine (IUF) 72-hour Neural Progenitor Cell Migration Assay for Radial Glia Migration (NPC2a) (AID 2284299)
Method in brief: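 Human fetal cortex (GW 16-19) neural progenitor spheres, 0.3 mm, plated on poly-D-lysine/laminin in N2 differentiation medium with compound from day 0. Radial glia migration distance (um, sphere core edge to migration edge) measured manually in four directions on 72 h brightfield images; well mean used.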

[10] = IUF_NPC2b_neuronal_migration_120hr: Leibniz Research Institute for Environmental Medicine (IUF) 120-hour Neural Progenitor Cell Migration Assay for Neuron Migration (NPC2b) (AID 2284300)
Method in brief: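 Fetal human NPC spheres migrate on PDL/laminin during 120 h compound treatment; neuronal migration distance, glia-normalized, scored versus DMSO control.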

[11] = IUF_NPC3_neuronal_differentiation_120hr: Leibniz Research Institute for Environmental Medicine (IUF) 120-hour Neuronal Differentiation Assay (NPC3) (AID 2284301)
Method in brief: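 Primary human fetal neural progenitor spheres (GW 16-19, 0.3 mm) plated on poly-D-lysine/laminin in N2 medium, exposed from day 0 for 120 h with half-medium refresh at day 3. TUBB3+ cells as percent of Hoechst nuclei in migration area; DMSO baseline.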

[12] = IUF_NPC4_neurite_length_120hr: Leibniz Research Institute for Environmental Medicine (IUF) 120-hour Neuronal Morphology Assay for Neurite Length (NPC4) (AID 2284302)
Method in brief: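 Human fetal cortex (GW 16-19) neural progenitor spheres, 0.3 mm, were plated on poly-D-lysine/laminin in N2 differentiation medium and exposed from day 0 for 120 h, half-feeding at day 3. Mean TUBB3+ neurite length (µm) came from skeletonized images, relative to DMSO.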

[13] = read-out: Vascular cell adhesion molecule 1 (VCAM1), VCAM1 (gene 7412); experiment: BSK_IMphg_VCAM1: BioMAP Diversity Plus: IMphg Assay for Vascular cell adhesion molecule 1 (VCAM1) Biomarker Activity (AID 2284286); settings: primary human endothelial cells with macrophages
Method in brief: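 Human venular endothelial cells co-cultured with macrophages; VCAM-1 quantified by ELISA 24 h after dosing, fitted in the positive direction against DMSO. Cytotoxicity was checked in parallel cultures by SRB total-protein staining (0.1% SRB after 10% TCA fixation, 560 nm).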

CD40, CD40 (gene 958) = experiment: BSK_IMphg_CD40: BioMAP Diversity Plus: IMphg Assay for CD40 Biomarker Activity (AID 2284288); settings: primary human endothelial cells with macrophages
Method in brief: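 Venular endothelial cells co-cultured with macrophages (human primary), CD40 measured by ELISA 24 h after dosing. Positive-direction fit vs DMSO baseline; cytotoxicity tracked by SRB total-protein staining in parallel cultures.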

[14] = read-out: Interleukin-1 alpha (IL1a), IL1A (gene 3552); experiment: BSK_IMphg_IL1a: BioMAP Diversity Plus: IMphg Assay for Interleukin-1 alpha (IL1a) Biomarker Activity (AID 2284290); settings: primary human endothelial cells with macrophages
Method in brief: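 Human venular endothelial cells co-cultured with macrophages, IMphg system. IL-1α is measured by ELISA 24 h after dosing and fitted in the positive direction against DMSO. Cytotoxicity is assessed by SRB staining of parallel cultures.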

[15] = read-out: E-selectin (Homo sapiens) (UniProt P16581); experiment: BSK_IMphg_ESelectin: BioMAP Diversity Plus: IMphg Assay for Eselectin Biomarker Activity (AID 2284291); settings: primary human endothelial cells with macrophages
Method in brief: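 Human venular endothelial cell–macrophage co-culture, E-selectin measured by ELISA 24 h after chemical dosing. Signal fitted in the positive direction against DMSO as negative control and baseline.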

[16] = BSK_IMphg_SRB: Viability Assessment in the BioMAP Diversity Plus: IMphg Assay (AID 2284292); settings: primary human endothelial cells with macrophages;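 further: measured one day after compound addition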
Method in brief: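 Human venular endothelial cells with macrophages, 24 h after chemical dosing; total protein by 0.1% SRB staining after 10% TCA fixation, read at 560 nm. Positive-direction fitting versus DMSO baseline.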

[17] = read-out: Macrophage colony-stimulating factor (MCSF), CSF1 (gene 1435); experiment: BSK_IMphg_MCSF: BioMAP Diversity Plus: IMphg Assay for Macrophage colony-stimulating factor (MCSF) Biomarker Activity (AID 2284293); settings: primary human endothelial cells with macrophages
Method in brief: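 Co-culture of human venular endothelial cells and macrophages, 24 hours of chemical exposure. M-CSF quantified by ELISA, with parallel SRB total-protein staining for cytotoxicity; activity fitted relative to DMSO.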

[18] = read-out: Interleukin-10 (IL10), IL10 (gene 3586); experiment: BSK_IMphg_IL10: BioMAP Diversity Plus: IMphg Assay for Interleukin-10 (IL10) Biomarker Activity (AID 2284294); settings: primary human endothelial cells with macrophages
Method in brief: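 Human venular endothelial cells cocultured with macrophages, dosed 24 h; IL-10 measured by ELISA, activity relative to DMSO. Cytotoxicity assessed in parallel cultures by sulforhodamine B total-protein staining.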

[19] = BSK_IMphg_SRB.Mphg: Macrophage Viability Assessment in the BioMAP Diversity Plus: IMphg Assay (AID 2284295); settings: primary human endothelial cells with macrophages
Method in brief: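 Venular endothelial cells co-cultured with macrophages, read 24 h after dosing. Total protein measured by 0.1% SRB staining after 10% TCA fixation, absorbance at 560 nm. Fitted in positive direction against DMSO baseline.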

Sequence of E-selectin (Homo sapiens) (P16581 whole entry, looked up): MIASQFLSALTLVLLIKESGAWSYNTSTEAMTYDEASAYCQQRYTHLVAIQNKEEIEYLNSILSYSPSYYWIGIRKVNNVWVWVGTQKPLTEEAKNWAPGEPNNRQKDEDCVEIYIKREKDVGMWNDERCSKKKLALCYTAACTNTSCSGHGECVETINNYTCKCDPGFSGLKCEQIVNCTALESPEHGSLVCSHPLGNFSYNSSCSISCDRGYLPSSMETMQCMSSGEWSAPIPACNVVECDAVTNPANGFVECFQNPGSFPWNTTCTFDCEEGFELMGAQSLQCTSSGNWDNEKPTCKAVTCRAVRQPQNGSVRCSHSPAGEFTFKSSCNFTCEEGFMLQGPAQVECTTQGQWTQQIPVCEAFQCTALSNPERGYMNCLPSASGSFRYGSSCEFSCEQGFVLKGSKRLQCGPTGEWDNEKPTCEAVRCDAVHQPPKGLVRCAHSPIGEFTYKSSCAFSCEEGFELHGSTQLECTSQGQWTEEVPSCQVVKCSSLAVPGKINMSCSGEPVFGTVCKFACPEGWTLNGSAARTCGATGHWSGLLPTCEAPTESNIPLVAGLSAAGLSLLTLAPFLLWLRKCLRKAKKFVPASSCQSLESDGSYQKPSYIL

## CC(=O)c1ccc(C)cc1
[1]
  outcome: inactive
[2]
  outcome: inactive
[3]
  outcome: inactive
[4]
  outcome: inactive
[5]
  outcome: inactive
[6]
  outcome: inactive

## c1ccc(OCCOc2ccccc2)cc1
[1]
  outcome: inactive
[2]
  outcome: inactive
[3]
  outcome: inactive
[4]
  outcome: inactive
[5]
  AC50: 3.6 µM (active)
  outcome: inactive
[6]
  AC50: 12.3 µM (active)
  outcome: inactive

## N[C@@H](CCC(=O)O)C(=O)O
[7]
  outcome: inactive
[8]
  outcome: inactive
[9]
  outcome: inactive
[10]
  outcome: inactive
[11]
  outcome: inactive
[12]
  outcome: inactive

## O=C(O)C(F)(F)C(F)(F)C(F)(F)C(F)(F)C(F)(F)C(F)(F)C(F)(F)C(F)F
[1]
  outcome: inactive
[2]
  outcome: inactive
[3]
  outcome: inactive
[13]
  outcome: inactive
[4]
  outcome: inactive
CD40, CD40 (gene 958)
  outcome: inactive
[5]
  outcome: inactive
[14]
  outcome: inactive
[15]
  outcome: inactive
[16]
  outcome: inactive
[17]
  outcome: inactive
[18]
  AC50: 47.1 µM (active) and 57.5 µM (active)
[19]
  outcome: inactive
[6]
  outcome: inactive

## CC(C)(CO)CO
[1]
  outcome: inactive
[2]
  outcome: inactive
[3]
  outcome: inactive
[4]
  outcome: inactive
[5]
  outcome: inactive
[6]
  outcome: inactive

## O=S(=O)(O)C(F)(F)C(F)(F)OC(F)(F)C(F)(F)F
[1]
  outcome: inactive
[2]
  outcome: inactive
[3]
  outcome: inactive
[13]
  outcome: inactive
[4]
  outcome: inactive
CD40, CD40 (gene 958)
  outcome: inactive
[5]
  outcome: inactive
[14]
  outcome: inactive
[15]
  outcome: inactive
[16]
  outcome: inactive
[17]
  outcome: inactive
[18]
  AC50: 47.8 µM (active) and 44.1 µM (active)
[19]
  outcome: inactive
[6]
  outcome: inactive

## CCCCN(CCO)CCO
[1]
  outcome: inactive
[2]
  outcome: inactive
[3]
  outcome: inactive
[4]
  outcome: inactive
[5]
  AC50: 4.34 µM (active)
  outcome: inactive
[6]
  outcome: inactive

## CCCCC(CC)COC(=O)COc1ccc(Cl)cc1C (stereo not drawn)
[7]
  outcome: inactive
[8]
  outcome: inactive
[9]
  outcome: inactive
[10]
  outcome: inactive
[11]
  outcome: inactive
[12]
  outcome: inactive

## CCn1cc(C(=O)O)c(=O)c2ccc(C)nc21
[1]
  outcome: inactive
[2]
  outcome: inactive
[3]
  outcome: inactive
[4]
  outcome: inactive
[5]
  outcome: inactive
[6]
  outcome: inactive
